Data: PubChem BioAssay AID1259421 (Broad Institute, 2018)
Several values for one entry are separate records, joined by “and”; a condition that tells them apart may be missing. Equal entries are not always repeated. In all, about 6,400 compounds went through this assay and about 610 (9.5%) were called active. Cut-off read from the data, not from the text of the source: active = activity change below about -70%; inconclusive = no clear call, values can overlap the other calls; inactive = above that. For the sample, actives were picked, then their nearest neighbours and some compounds at random. A structure can be active in one record and inactive in another.

Test: T. gondii ME49Luc in HeLa cells, luciferase assay, 72 h, no IFN-y (AID 1259421)
Details: stronger effect = lower value, concentration not given here

Compound	activity change, negative = inhibition
CS(=O)(=O)c1ccc(C(=O)Nc2ccc(Cl)c(-c3ccccn3)c2)c(Cl)c1	19.4% (inactive)
Oc1c(Cl)cc(Cl)c(Cl)c1Cc1c(O)c(Cl)cc(Cl)c1Cl	-88.2% (active) and -95.3% (active)
Cc1ccc(-c2csc(NC(=O)c3ccccc3)n2)c(C)c1	73.8% (inactive)
CCCCCC/C=C/C=C\CCCCCCCC(=O)O	9.04% (inactive)
CN(C)CC(=O)Nc1ccc2[nH]c(=O)c3ccccc3c2c1	-4.97% (inactive)
CC(N)(C(=O)O)c1ccc(-c2nn[nH]n2)cc1 (stereo unspecified)	3.49% (inactive)
O=C(O)C1/C(=C\CO)OC2CC(=O)N21 (stereo unspecified)	6.21% (inactive)
COC(=O)C1=C(C)NC(C)=C(C(=O)O[C@@H]2CCCN(Cc3ccccc3)C2)[C@@H]1c1cccc([N+](=O)[O-])c1	23.7% (inactive)
CC12C(=O)OC(=O)C1(C)C1CCC2O1 (stereo unspecified)	-87.3% (active)
CCN(CC)C(=O)c1cccc(C)c1	17.6% (inactive) and -3.28% (inactive)
Cc1cc(/C=C/C#N)cc(C)c1Nc1ccnc(Nc2ccc(C#N)cc2)n1	17.7% (inactive)
O=C(/C=C/c1ccc(CN(CCO)CCc2c[nH]c3ccccc23)cc1)NO	-83.9% (active)
CN1C(=O)C(F)=C[C@]2(C)[C@H]3CC[C@]4(C)[C@@H](C(=O)NCc5nc6ncccc6[nH]5)CC[C@H]4[C@@H]3CC[C@@H]12	-1.27% (inactive)
C#Cc1cnc2[nH]c(=O)n(C(CC)CC)c2n1	0.376% (inactive)
COc1cccc2c1C(=O)c1c(O)c3c(c(O)c1C2=O)CC(O)(C(=O)CO)CC3OC1CC(N)C(O)C(C)O1 (stereo unspecified)	-89.5% (active)
Cc1cc2c(OCC(CNC(C)(C)C)OC(=O)c3ccccc3)cccc2[nH]1 (stereo unspecified)	18.3% (inactive)
CCCC[C@H](NC(=O)[C@@H]1[C@@H]2[C@H](CN1C(=O)[C@@H](NC(=O)NC1(CS(=O)(=O)C(C)(C)C)CCCCC1)C(C)(C)C)C2(C)C)C(=O)C(=O)NC1CC1	23.2% (inactive)
CCC[C@@]1(CCc2ccccc2)CC(=O)C([C@H](CC)c2cccc(NS(=O)(=O)c3ccc(C(F)(F)F)cn3)c2)C(=O)O1 (stereo partly specified)	10.4% (inactive)
N[C@@H](C(=O)O)C1=CCC=CC1	-2.48% (inactive)
COc1cc2c(c(OC)c1OC)-c1c(cc3c(c1OC)OCO3)C[C@H](C)[C@@H](C)C2	13.7% (inactive)
CCCN(CCC)CC1CCCCN1CCNC(=O)N1c2ccccc2C(=O)Nc2cccnc21 (stereo unspecified)	3.45% (inactive)
NC(CC(=O)Nc1ccc(Oc2cc(F)c(F)cc2Br)cc1)C(=O)O (stereo unspecified)	0.0757% (inactive)
CCCCCCCC/C=C\CCCCCCCC(=O)N[C@@H](CO)Cc1ccc(O)cc1	4.92% (inactive)
COc1ccc2c(c1)OC1(O)COc3cc(OC)c(OC)cc3C1=C2 (stereo unspecified)	10.6% (inactive)
Nc1cc(-c2ccncc2)c[nH]c1=O	3.96% (inactive) and 3.4% (inactive)
Nc1cc(Nc2ccc(S(N)(=O)=O)cc2)ncn1	14.5% (inactive)

Compound	activity change, negative = inhibition
CC(=O)N[C@H]1CSSC[C@@H](C(N)=O)NC(=O)[C@H](C(C)C)NC(=O)[C@H](C)NC(=O)[C@H](Cc2cnc[nH]2)NC1=O	-4.46% (inactive)
CC(C)(C)c1ccc(C(=O)CCCN2CCC(OC(c3ccccc3)c3ccccc3)CC2)cc1	-87.2% (active)
Cc1ccc2ccc3ccc(C)nc3c2n1	-94.5% (active)
Nc1cc2ncnc(Nc3cccc(Br)c3)c2cc1N	4.16% (inactive)
Cc1noc(-c2ccc(CSCCC(=O)O)cc2)c1NC(=O)OC(C)c1ccccc1Cl (stereo unspecified)	13.3% (inactive)
COc1ccc2[nH]c(S(=O)Cc3ncc(C)c(OC)c3C)nc2n1 (stereo unspecified)	29.4% (inactive) and 28.4% (inactive)
COc1cc(S(C)=O)ccc1-c1nc2ncccc2[nH]1 (stereo unspecified)	-7.2% (inactive) and 19.1% (inactive)
CC/C(=C(/c1ccccc1)c1ccc(OCCN(C)C)cc1)c1ccccc1	-72.4% (active)
Cc1nnc(-c2ccc3occ(-c4ccc(S(C)=O)cc4)c3c2)o1 (stereo unspecified)	1.22% (inactive)
COc1ccc(NS(=O)(=O)c2ccc(I)cc2)cc1N1CCN(C)CC1	0.621% (inactive) and -5.09% (inactive)
NC(=O)N1C(=O)C(C(=O)c2cccs2)c2cc(Cl)ccc21 (stereo unspecified)	8.36% (inactive) and 15.7% (inactive)
COc1ccc(NC(=O)c2ccc(-c3ccc(-c4noc(C)n4)cc3C)cc2)cc1OCCN(C)C	-53.8% (inactive) and -87.8% (active)
CC12CCC(C(=O)N(CCCCN3CCN(c4ccccn4)CC3)C1=O)C2(C)C (stereo unspecified)	-4.45% (inactive)
CCCCCCCCCCCCCCCCCC(=O)OCC(O)CO (stereo unspecified)	5.64% (inactive)
COc1cccc(OC)c1-c1cc(C(=O)NC2(C(=O)O)C3CC4CC(C3)CC2C4)nn1-c1ccc(C(=O)N(C)CCCN(C)C)cc1C(C)C (stereo unspecified)	-1.72% (inactive)
CC(C)c1ccc2c(c1)CCC1C(C)(C(N)=O)CCCC21C (stereo unspecified)	39.8% (inactive)
CCOC(=O)c1c(C)n(C)c2ccc(O)cc12	-6.15% (inactive) and 12.7% (inactive)
CC(C)CC1C(=O)N2CCCC2C2(O)OC(NC(=O)C3C=C4c5cccc6[nH]c(Br)c(c56)CC4N(C)C3)(C(C)C)C(=O)N12 (stereo unspecified)	18.4% (inactive)
OCCNCCCOc1cccc(Cl)c1Cl	-43.4% (inactive) and 19.3% (inactive)
Cc1ccc(F)c(NC(=O)Nc2ccc(-c3cccc4[nH]nc(N)c34)cc2)c1	-78.3% (active)
Cc1sc[n+](CC(=O)c2ccccc2)c1C	60.9% (inactive)
O=C(O)[C@H]1CN(CCCP(=O)(O)O)CCN1	4.53% (inactive)
CCCCCCC(=O)OC1CC(C)(C)NC(C)(C)C1	10.7% (inactive) and -2.86% (inactive)
CC(C)c1nc(N(C)S(C)(=O)=O)nc(-c2ccc(F)cc2)c1/C=C/[C@@H](O)C[C@@H](O)CC(=O)O	15.1% (inactive) and -35.2% (inactive)
O=C(Nc1cccc2c(=O)cc(-c3nn[nH]n3)oc12)c1ccc(OCCCCc2ccccc2)cc1	3.35% (inactive) and 13.6% (inactive)
